Of roughly 8,800 targets only a part is listed; those with a hit were picked by preference. About 0.5% of all pairs of compound and target were hits.
Legend:
Test in all cases: log2 fold change, soluble protein after heating vs DMSO (PISA); higher = thermal stabilisation; K562 lysate, 10 uM; active = over 0.2 and 3.5 SD of the protein, either way, in both replicates (recomputed)
[1] = compound: C1=CC=C(C=C1)[C@H](COC2=CC3=C(C=C2)NC(=O)N3)NC(=O)C4=CC=CN(C4=O)CC5=CC(=C(C=C5)F)F
In short: (§1)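 K562 pellets were dounce-homogenised in PBS pH 7.4 containing 1 mM MgCl2, and the crude extract, at 1 mg/mL protein, was exposed to 10 μM compound for 30 min. Aliquots were heated for 3 min across 48°C-58°C, pooled, brought to 0.5% NP-40 at 4°C and spun at 21,000xg for 90 min, with the supernatant taken as soluble protein. TMTpro 16plex LC-MS/MS with equalised channel sums quantified that protein. Values are log-two fold changes in thermal stability relative to solvent controls, taken from duplicates.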

[2] = compound: CC1=C(SC2=C1C(=N[C@H](C3=NN=C(N32)C)CC(=O)N)C4=CC=C(C=C4)Cl)C
In short: as §1

[3] = compound: CC1=C2C(=CC=C1)N=C(N(C2=O)C3=CC=CC=C3C)CN4C=NC5=C(N=CN=C54)N
In short: as §1

[4] = compound: Cc1sc2c(c1C)C(c1ccc(Cl)cc1)=N[C@@H](CC(=O)OC(C)(C)C)c1nnc(C)n1-2
In short: as §1

[5] = compound: c1ccc([C@@H]2C[C@H]2NC2CCNCC2)cc1
In short: as §1

Measured: log2 fold change

ETFRF1 (UniProt Q6IPR1)
inactive: [1] 0.021 | [2] 0.058 | [3] -0.031 | [4] -0.02 | [5] 0.066

ENY2 (UniProt Q9NPA8)
inactive: [1] 0.033 | [2] -0.001 | [3] -0.162 | [4] 0.117 | [5] 0.386

GAPVD1 (UniProt Q14C86)
inactive: [1] 0.036 | [2] -0.067

FXR2 (UniProt P51116)
UniProt P51116, sequence (P51116 whole entry, looked up): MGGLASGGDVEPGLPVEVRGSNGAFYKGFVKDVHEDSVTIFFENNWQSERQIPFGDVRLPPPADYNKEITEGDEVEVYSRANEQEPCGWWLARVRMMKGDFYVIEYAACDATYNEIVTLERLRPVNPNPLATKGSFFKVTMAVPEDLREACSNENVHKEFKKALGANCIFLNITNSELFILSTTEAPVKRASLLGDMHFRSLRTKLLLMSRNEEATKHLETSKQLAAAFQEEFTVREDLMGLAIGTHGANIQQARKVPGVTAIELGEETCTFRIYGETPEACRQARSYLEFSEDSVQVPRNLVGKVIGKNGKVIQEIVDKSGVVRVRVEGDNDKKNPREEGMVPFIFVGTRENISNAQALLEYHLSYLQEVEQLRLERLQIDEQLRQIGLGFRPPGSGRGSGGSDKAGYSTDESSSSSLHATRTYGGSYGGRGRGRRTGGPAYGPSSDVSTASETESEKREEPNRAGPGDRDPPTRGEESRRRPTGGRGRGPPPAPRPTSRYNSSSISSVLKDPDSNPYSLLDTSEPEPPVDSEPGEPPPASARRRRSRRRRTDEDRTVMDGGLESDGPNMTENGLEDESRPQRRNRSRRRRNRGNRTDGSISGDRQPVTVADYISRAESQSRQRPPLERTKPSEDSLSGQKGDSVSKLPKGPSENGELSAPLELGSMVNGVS
inactive: [1] -0.021 | [2] -0.011 | [3] 0.032 | [4] -0.014 | [5] 0.054

GEMIN5 (UniProt Q8TEQ6)
inactive: [1] -0.015 | [2] 0.025 | [3] 0.016 | [4] -0.002 | [5] 0.036

ECH1 (UniProt Q13011)
inactive: [1] -0.059 | [2] 0.008 | [3] -0.006 | [4] -0.026 | [5] 0.012

ELAVL1 isoform 2 (UniProt Q15717)
inactive: [1] -0.038 | [2] 0 | [3] -0.017 | [4] 0.066 | [5] 0.052

GATAD2A isoform 3 (UniProt Q86YP4)
inactive: [1] -0.01 | [2] -0.006 | [3] 0.032 | [4] -0.015 | [5] 0.036

EP400 isoform 5 (UniProt Q96L91)
inactive: [1] -0.008 | [2] 0.024 | [3] -0.014 | [4] 0.06 | [5] 0.016

GCN1 (UniProt Q92616)
inactive: [1] -0.046 | [2] 0.003 | [3] 0.019 | [4] 0.035 | [5] 0.063

FAM120B (UniProt Q96EK7)
inactive: [1] 0.034 | [2] 0.059 | [3] -0.004 | [4] -0.016 | [5] 0.035

FTSJ3 (UniProt Q8IY81)
UniProt Q8IY81, sequence (Q8IY81 whole entry, looked up): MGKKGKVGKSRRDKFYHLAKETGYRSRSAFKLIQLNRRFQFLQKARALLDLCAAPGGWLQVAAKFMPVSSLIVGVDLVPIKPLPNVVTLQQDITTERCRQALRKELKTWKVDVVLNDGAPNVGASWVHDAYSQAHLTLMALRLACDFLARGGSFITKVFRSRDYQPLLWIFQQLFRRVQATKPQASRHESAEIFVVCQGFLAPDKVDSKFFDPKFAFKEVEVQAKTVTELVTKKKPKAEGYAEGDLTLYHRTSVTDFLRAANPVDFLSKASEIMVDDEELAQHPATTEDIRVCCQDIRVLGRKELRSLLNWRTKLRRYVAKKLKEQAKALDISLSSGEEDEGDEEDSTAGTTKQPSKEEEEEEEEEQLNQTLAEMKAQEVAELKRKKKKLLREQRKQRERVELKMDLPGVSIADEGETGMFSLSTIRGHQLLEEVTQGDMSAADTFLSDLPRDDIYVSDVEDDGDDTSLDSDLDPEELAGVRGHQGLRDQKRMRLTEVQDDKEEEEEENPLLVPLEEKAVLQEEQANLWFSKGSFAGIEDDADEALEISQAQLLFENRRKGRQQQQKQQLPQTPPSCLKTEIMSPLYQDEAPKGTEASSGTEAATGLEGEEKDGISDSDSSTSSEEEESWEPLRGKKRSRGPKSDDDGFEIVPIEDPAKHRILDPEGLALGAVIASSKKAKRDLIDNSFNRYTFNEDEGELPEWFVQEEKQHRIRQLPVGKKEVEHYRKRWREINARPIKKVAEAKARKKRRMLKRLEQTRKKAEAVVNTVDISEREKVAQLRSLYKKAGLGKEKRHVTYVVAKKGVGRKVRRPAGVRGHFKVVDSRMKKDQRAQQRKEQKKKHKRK
inactive: [1] 0.022 | [2] -0.051 | [3] -0.007 | [4] -0.003 | [5] 0.083

EIF2B4 (UniProt Q9UI10)
inactive: [1] 0.028 | [2] 0.079 | [3] -0.005 | [4] -0.224

FCHO1 (UniProt O14526)
inactive: [1] -0.026 | [2] 0.066 | [3] -0.025 | [4] 0.009 | [5] 0.027

FBXO22 (UniProt Q8NEZ5)
inactive: [1] -0.007 | [2] -0.004 | [3] 0.03 | [4] 0.02 | [5] 0.083

GGT7 (UniProt Q9UJ14)
inactive: [1] -0.138 | [2] 0.017 | [3] 0.103 | [4] -0.015 | [5] -0.048

FBXO38 (UniProt Q6PIJ6)
inactive: [1] -0.007 | [2] 0.094 | [3] 0.007 | [4] 0.068 | [5] 0.013

FADS3 (UniProt Q9Y5Q0)
UniProt Q9Y5Q0, sequence (Q9Y5Q0 whole entry, looked up): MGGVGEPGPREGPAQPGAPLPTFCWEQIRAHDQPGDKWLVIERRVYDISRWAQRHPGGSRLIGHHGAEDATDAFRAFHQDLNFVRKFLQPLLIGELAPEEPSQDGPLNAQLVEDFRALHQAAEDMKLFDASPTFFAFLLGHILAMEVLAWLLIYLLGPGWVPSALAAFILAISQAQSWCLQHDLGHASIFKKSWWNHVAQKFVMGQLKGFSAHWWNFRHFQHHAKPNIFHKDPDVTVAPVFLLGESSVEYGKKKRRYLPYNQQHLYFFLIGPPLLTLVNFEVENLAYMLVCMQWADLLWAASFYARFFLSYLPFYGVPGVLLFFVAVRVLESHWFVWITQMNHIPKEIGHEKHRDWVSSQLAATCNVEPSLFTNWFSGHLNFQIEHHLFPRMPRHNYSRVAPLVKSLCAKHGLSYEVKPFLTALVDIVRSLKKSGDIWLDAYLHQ
inactive: [1] 0.021 | [2] 0.018 | [3] -0.227 | [4] -0.06 | [5] -0.115

ERI1 (UniProt Q8IV48)
inactive: [1] 0.071 | [2] -0.061 | [3] -0.022 | [4] -0.015 | [5] 0.056

FIG4 (UniProt Q92562)
inactive: [1] -0.107 | [2] -0.108 | [3] 0.037 | [4] 0.039 | [5] -0.037

GEMIN4 (UniProt P57678)
inactive: [1] -0.036 | [2] -0.015 | [3] -0.014 | [4] 0.04 | [5] 0.041

DST (UniProt Q03001)
inactive: [1] -0.002 | [2] 0.042 | [3] 0.111 | [4] -0.061 | [5] -0.077

GFPT1 (UniProt Q06210)
inactive: [1] -0.021 | [2] -0.001 | [3] 0.021 | [4] 0.019 | [5] 0.058

EXO5 (UniProt Q9H790)
inactive: [1] 0.033 | [2] -0.179

FOXJ3 (UniProt Q9UPW0)
inactive: [1] 0.004 | [2] -0.072 | [3] 0.013 | [4] -0.021 | [5] -0.026

EIF2B4 isoform 2 (UniProt Q9UI10)
inactive: [1] -0.026 | [2] 0.04 | [3] 0.037 | [4] -0.007 | [5] 0.042

FIGNL1 (UniProt Q6PIW4)
inactive: [1] -0.033 | [2] 0.01 | [3] 0.028 | [4] 0.051 | [5] 0.085

FTL (UniProt P02792)
UniProt P02792, sequence (P02792 whole entry, looked up): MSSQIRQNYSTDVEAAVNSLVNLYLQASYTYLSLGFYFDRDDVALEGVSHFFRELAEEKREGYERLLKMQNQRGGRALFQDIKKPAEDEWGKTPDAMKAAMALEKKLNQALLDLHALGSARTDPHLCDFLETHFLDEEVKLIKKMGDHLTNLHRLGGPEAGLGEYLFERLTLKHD
inactive: [1] -0.067 | [2] 0.127 | [3] -0.034 | [4] -0.03 | [5] -0.031

FASTKD2 (UniProt Q9NYY8)
inactive: [1] -0.013 | [2] 0.044 | [3] 0.018 | [4] 0.017 | [5] 0.002

EWSR1 isoform 5 (UniProt Q01844)
UniProt Q01844, sequence (Q01844 whole entry, looked up): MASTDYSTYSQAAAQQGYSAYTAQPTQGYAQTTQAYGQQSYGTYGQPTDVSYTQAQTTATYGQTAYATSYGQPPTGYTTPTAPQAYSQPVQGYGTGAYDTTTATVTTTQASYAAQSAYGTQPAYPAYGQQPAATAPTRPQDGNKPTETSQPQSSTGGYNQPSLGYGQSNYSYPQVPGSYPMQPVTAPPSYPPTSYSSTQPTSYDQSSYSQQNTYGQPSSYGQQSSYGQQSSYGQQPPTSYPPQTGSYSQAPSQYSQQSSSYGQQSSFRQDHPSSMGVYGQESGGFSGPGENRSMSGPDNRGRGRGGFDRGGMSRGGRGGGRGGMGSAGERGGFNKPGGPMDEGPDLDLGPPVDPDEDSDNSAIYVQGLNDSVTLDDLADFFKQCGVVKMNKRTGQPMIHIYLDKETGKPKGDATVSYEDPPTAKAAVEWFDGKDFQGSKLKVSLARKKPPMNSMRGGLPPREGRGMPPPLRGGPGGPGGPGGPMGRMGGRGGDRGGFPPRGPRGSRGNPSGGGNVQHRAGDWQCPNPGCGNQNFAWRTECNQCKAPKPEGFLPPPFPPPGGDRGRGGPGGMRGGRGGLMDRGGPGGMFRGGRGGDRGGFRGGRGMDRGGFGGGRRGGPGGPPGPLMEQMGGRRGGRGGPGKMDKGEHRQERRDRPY
inactive: [1] 0.047 | [2] -0.024 | [3] -0.012 | [4] 0.053 | [5] 0.002

EBP (UniProt Q15125)
inactive: [1] -0.011 | [2] -0.061 | [3] 0.022 | [4] 0.09 | [5] -0.141

DTL (UniProt Q9NZJ0)
UniProt Q9NZJ0, sequence (Q9NZJ0 whole entry, looked up): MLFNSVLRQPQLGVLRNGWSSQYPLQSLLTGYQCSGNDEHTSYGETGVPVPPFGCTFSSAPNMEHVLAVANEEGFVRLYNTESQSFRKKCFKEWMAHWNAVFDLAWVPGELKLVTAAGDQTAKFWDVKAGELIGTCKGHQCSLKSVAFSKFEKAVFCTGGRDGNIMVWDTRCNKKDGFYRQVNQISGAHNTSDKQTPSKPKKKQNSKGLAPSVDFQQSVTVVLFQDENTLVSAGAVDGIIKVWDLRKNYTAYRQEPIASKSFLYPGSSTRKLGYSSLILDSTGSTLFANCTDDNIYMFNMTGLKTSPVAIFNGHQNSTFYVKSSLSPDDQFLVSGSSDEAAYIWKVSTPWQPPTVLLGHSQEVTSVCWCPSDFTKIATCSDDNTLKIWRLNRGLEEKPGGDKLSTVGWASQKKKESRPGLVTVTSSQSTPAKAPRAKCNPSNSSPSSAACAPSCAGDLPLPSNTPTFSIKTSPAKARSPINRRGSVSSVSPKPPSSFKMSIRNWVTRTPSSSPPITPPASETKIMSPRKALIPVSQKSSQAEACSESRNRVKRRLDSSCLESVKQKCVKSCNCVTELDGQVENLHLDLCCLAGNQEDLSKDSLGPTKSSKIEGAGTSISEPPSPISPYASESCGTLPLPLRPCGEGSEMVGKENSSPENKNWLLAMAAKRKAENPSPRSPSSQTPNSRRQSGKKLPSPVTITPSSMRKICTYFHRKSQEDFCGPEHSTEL
inactive: [1] 0.033 | [2] 0.038 | [3] 0.089 | [4] -0.032 | [5] -0.01

FAM114A2 (UniProt Q9NRY5)
inactive: [1] 0.073 | [2] -0.002 | [3] -0.027 | [4] 0.019 | [5] 0.035

EWSR1 (UniProt H7BY36)
inactive: [1] -0.079 | [2] -0.06 | [3] 0.091 | [4] -0.058 | [5] 0.061

EAPP (UniProt Q56P03)
inactive: [1] 0.008 | [2] 0.048 | [3] 0.137 | [4] 0.029 | [5] -0.079

EGLN1 (UniProt Q9GZT9)
inactive: [1] 0.095 | [2] -0.023 | [3] -0.01 | [4] -0.038 | [5] -0.007

EXOC6 (UniProt Q8TAG9)
inactive: [1] -0.035 | [2] -0.022 | [3] -0.006 | [4] 0.037 | [5] 0.151

EDC4 (UniProt Q6P2E9)
inactive: [1] -0.026 | [2] 0.005 | [3] 0.027 | [4] 0.008 | [5] 0.011

GIGYF2 (UniProt Q6Y7W6)
UniProt Q6Y7W6, sequence (Q6Y7W6 whole entry, looked up): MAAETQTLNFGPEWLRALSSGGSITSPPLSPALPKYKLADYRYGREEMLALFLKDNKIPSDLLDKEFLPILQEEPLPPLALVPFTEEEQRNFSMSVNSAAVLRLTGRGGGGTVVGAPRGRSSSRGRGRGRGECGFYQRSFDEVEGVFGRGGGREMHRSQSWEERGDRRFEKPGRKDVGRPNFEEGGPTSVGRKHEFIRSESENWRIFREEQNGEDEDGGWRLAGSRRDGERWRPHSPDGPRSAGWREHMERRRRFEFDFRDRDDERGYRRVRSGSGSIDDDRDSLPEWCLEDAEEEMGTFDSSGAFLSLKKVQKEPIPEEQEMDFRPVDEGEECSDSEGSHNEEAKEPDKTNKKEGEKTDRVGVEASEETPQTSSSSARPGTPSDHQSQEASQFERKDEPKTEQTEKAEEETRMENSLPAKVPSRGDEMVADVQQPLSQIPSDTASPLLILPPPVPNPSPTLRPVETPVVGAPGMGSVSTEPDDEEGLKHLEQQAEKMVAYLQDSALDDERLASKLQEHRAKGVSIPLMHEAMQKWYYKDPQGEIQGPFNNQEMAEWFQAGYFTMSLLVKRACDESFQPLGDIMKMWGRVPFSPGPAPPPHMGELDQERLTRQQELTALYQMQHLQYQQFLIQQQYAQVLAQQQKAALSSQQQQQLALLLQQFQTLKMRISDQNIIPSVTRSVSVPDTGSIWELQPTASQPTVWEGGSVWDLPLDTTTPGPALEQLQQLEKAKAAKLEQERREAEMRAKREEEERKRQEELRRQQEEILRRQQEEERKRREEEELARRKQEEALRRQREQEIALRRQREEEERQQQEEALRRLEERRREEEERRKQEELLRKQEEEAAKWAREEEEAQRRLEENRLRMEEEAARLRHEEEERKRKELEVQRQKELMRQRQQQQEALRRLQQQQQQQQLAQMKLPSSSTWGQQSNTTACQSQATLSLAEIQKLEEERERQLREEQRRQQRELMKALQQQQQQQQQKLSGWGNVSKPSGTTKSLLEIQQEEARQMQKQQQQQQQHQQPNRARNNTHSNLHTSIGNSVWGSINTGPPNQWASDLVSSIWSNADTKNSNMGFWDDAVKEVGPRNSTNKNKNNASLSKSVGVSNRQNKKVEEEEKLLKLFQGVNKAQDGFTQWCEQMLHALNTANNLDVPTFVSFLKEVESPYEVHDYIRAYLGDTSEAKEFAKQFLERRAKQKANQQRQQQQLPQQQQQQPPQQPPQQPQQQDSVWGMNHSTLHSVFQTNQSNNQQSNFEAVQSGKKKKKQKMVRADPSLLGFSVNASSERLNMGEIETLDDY
inactive: [1] 0.047 | [2] -0.054 | [3] 0.011 | [4] -0.076 | [5] 0.033

ENO2 (UniProt P09104)
inactive: [1] 0.019 | [2] -0.122 | [3] 0.037 | [4] -0.009 | [5] -0.153

GALK1 isoform 2 (UniProt P51570)
inactive: [1] 0.014 | [2] 0.027 | [3] 0.035 | [4] 0.006 | [5] 0.073

EXOC1 (UniProt Q9NV70)
inactive: [1] -0.011 | [2] 0.032 | [3] 0.013 | [4] 0.02 | [5] 0.068

EMP3 (UniProt P54852)
inactive: [1] 0.026 | [2] -0.028 | [3] -0.038 | [4] -0.113 | [5] -0.345

FDX2 (UniProt Q6P4F2)
UniProt Q6P4F2, sequence (Q6P4F2 whole entry, looked up): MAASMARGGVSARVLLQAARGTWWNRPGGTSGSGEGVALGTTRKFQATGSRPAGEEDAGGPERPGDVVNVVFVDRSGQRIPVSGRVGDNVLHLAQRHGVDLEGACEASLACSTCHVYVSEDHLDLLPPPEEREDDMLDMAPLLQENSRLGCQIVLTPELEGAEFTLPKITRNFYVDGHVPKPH
inactive: [1] -0.039 | [2] 0.021 | [3] -0.012 | [4] 0.062 | [5] -0.05

FAM118A (UniProt Q9NWS6)
inactive: [1] -0.028 | [2] -0.033 | [3] -0.021 | [4] -0.108 | [5] -0.015

ERLIN1 (UniProt O75477)
inactive: [1] -0.03 | [2] 0.039 | [3] 0.02 | [4] 0.029 | [5] -0.033

FECH isoform 2 (UniProt P22830)
inactive: [1] 0.06 | [2] -0.101 | [3] -0.126 | [4] -0.229 | [5] -0.092

FNTB (UniProt P49356)
inactive: [1] 0.023 | [2] 0.135 | [3] 0.015 | [4] -0.008 | [5] 0.038

FBXO30 (UniProt Q8TB52)
inactive: [1] -0.034 | [2] 0.011 | [3] -0.041 | [4] 0.036 | [5] 0.12

EFCAB14 (UniProt O75071)
inactive: [1] 0.099 | [2] -0.074 | [3] 0.088 | [4] -0.014 | [5] 0.013

GCDH (UniProt Q92947)
inactive: [1] 0.034 | [2] -0.032 | [3] -0.022 | [4] -0.008 | [5] -0.004

EED, A0A5F9ZI63
inactive: [1] 0.022 | [2] -0.01 | [3] 0.027 | [4] -0.007 | [5] -0.011

FAM53B (UniProt Q14153)
inactive: [1] 0.044 | [2] -0.039 | [3] 0.055 | [4] -0.088 | [5] 0.022

FLAD1 (UniProt Q8NFF5)
inactive: [1] 0.006 | [2] 0.032 | [3] 0.011 | [4] 0.017 | [5] 0.022
